# Where “and” joins values, the source holds several entries; their conditions need not be identical. Equal values may be shown once. Where a name gives a salt, the structure may show the parent alone. Hit rate of the full screen: of about 5,800 compounds, about 620 (11%) showed activity. For the sample, actives were picked, then their nearest neighbours and some compounds at random. Unmarked numbers belong to inactive results.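 How the source made its calls: active = score above a cut-off or among the top three wells of a plate; in these data no inactive exceeds 0.85.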
# Tested on: primary human hepatic stellate cells (donor 1)
# Test: scaled lipid accumulation score (0 = DMSO-like, 1 = nortriptyline-like); higher = stronger HSC inactivation (lipid re-accumulation), active = hit call of the paper
# Conditions: 48 h
# [1] = library stock concentration: 10 mM
# [2] = library stock concentration: 3.33 mM
# [3] = library stock concentration: 1 mM
# [4] = library stock concentration: 400 uM
# [5] = library stock concentration: 2 mM
# [6] = library stock concentration: 80 uM
smiles,measurement,setting,value
C[C@H]1COc2c(C3(N)CC3)c(F)cc3c(=O)c(C(=O)O)cn1c23,scaled lipid accumulation score,[1],0.025 and ≤ 0
C[C@H]1COc2c(C3(N)CC3)c(F)cc3c(=O)c(C(=O)O)cn1c23 [Pazufloxacin],scaled lipid accumulation score,library stock concentration: 6.3 mM,≤ 0
Clc1ccccc1C(c1ccccc1)(c1ccccc1)n1ccnc1 [Clotrimazole],scaled lipid accumulation score,,≤ 0
same,scaled lipid accumulation score,[2],≤ 0
same,scaled lipid accumulation score,library stock concentration: 5.8 mM,≤ -0.001
same,scaled lipid accumulation score,[1],≤ 0
N=C(N)NC(=O)c1nc(Cl)c(N)nc1N [Amiloride hydrochloride dihydrate],scaled lipid accumulation score,,≤ 0
N=C(N)NC(=N)Nc1ccccc1 [1-Phenylbiguanide hydrochloride],scaled lipid accumulation score,[1],≤ 0
N=C(N)NC(=O)c1nc(Cl)c(N)nc1N [Amiloride HCl],scaled lipid accumulation score,[2],≤ 0
same,scaled lipid accumulation score,[1],≤ 0
N=C(N)NC(=O)c1nc(Cl)c(N)nc1N [Amiloride],scaled lipid accumulation score,library stock concentration: 8.7 mM,≤ -0.006
N=C(N)NC(=O)c1nc(Cl)c(N)nc1N,scaled lipid accumulation score,library stock concentration: 18.8 mM,≤ -0.021
CS(=O)(=O)O.N=C(NC(=O)c1nc(Cl)c(N)nc1N)Nc1ccccc1 [Phenamil methanesulfonate],scaled lipid accumulation score,[1],1.15 (active)
N=C(N)NC(=O)c1nc(Cl)c(N)nc1N [Amiloride hydrochloride],scaled lipid accumulation score,library stock concentration: 7.5 mM,≤ -0.001
same,scaled lipid accumulation score,[1],≤ 0
CC(=O)Nc1ccccc1 [Acetanilide],scaled lipid accumulation score,[2],≤ 0
same,scaled lipid accumulation score,[1],≤ 0 and 0.04
N=C(NC(=O)c1nc(Cl)c(N)nc1N)Nc1ccccc1 [Phenamil],scaled lipid accumulation score,library stock concentration: 16.4 mM,1.07 (active)
CCCCCCCCCCCCCCCC(=O)NCCc1ccc(O)c(O)c1 [N-Palmitoyl Dopamine],scaled lipid accumulation score,[3],≤ 0
CC[C@]1(O)C[C@@H]2CN(CCc3c([nH]c4ccccc34)[C@@](C(=O)OC)(c3cc4c(cc3OC)N(C)[C@H]3[C@@](O)(C(=O)OC)[C@H](OC(C)=O)[C@]5(CC)C=CCN6CC[C@]43[C@@H]65)C2)C1 [Vinblastine],scaled lipid accumulation score,[2],0.782
CC[C@]1(O)C[C@@H]2CN(CCc3c([nH]c4ccccc34)[C@@](C(=O)OC)(c3cc4c(cc3OC)N(C)[C@@H]3C45CCN4CC=C[C@](CC)([C@H]45)[C@H](OC(C)=O)[C@]3(O)C(=O)OC)C2)C1 (stereo partly specified) [Vinblastine],scaled lipid accumulation score,[1],0.956 (active)
CCCCC[C@@H](O)/C=C/[C@H]1[C@H](C/C=C\CCCC(=O)O)C(=O)C[C@@H]1O [ent-Prostaglandin E2],scaled lipid accumulation score,[3],≤ 0
CC(C)=CC[C@@H](O)C1=CC(=O)c2c(O)ccc(O)c2C1=O [Shikonin],scaled lipid accumulation score,library stock concentration: 6.9 mM,0.554
same,scaled lipid accumulation score,library stock concentration: 17.3 mM,≤ -0.012
CCCCC[C@H](O)/C=C/[C@H]1[C@H](O)CC(=O)[C@@H]1C/C=C\CCCC(=O)NCCO [Prostaglandin E2 Ethanolamide],scaled lipid accumulation score,[3],≤ 0
CC(C1=C(CCN(C)C)Cc2ccccc21)c1ccccn1 (stereo in doubt) [(S)-(+)-Dimethindene maleate],scaled lipid accumulation score,[1],0.162
CCCCCC(O)/C=C/C=O (stereo unspecified) [4-hydroxy Nonenal],scaled lipid accumulation score,[3],≤ 0
Cc1cc(C(=O)Nc2cc(Nc3ccc4c(/C=C/c5ccccn5)n[nH]c4c3)ccc2F)n(C)n1 [listing 1 of 2 here],scaled lipid accumulation score,[1],1.61 (active)
Cc1cc(C(=O)Nc2cc(Nc3ccc4c(/C=C/c5ccccn5)n[nH]c4c3)ccc2F)n(C)n1 [listing 2 of 2 here],scaled lipid accumulation score,[4],0.035
same,scaled lipid accumulation score,[5],0.724
CNC(=O)c1ccccc1Sc1ccc2c(/C=C/c3ccccn3)n[nH]c2c1,scaled lipid accumulation score,[4],0.07
same,scaled lipid accumulation score,[5],≤ -0.005
same,scaled lipid accumulation score,[1],0.024
CNC(=O)c1ccccc1Sc1ccc2c(/C=C/c3ccccn3)n[nH]c2c1 [Axitinib],scaled lipid accumulation score,[6],≤ -0.001
same,scaled lipid accumulation score,[4],≤ -0.001
same,scaled lipid accumulation score,[5],≤ -0.001
same,scaled lipid accumulation score,[2],≤ 0
same,scaled lipid accumulation score,[1],≤ 0 and ≤ -0.001
CCCCC[C@H](O)CC[C@@H]1[C@H]2Cc3cccc(OCC(=O)O)c3C[C@H]2C[C@H]1O [Treprostinil],scaled lipid accumulation score,[3],0.05
CCCC(=O)[O-].[Na+] [Sodium Butyrate],scaled lipid accumulation score,[3],≤ 0
CCCCCCCCCCOCCC(=O)O [4-Oxatetradecanoic acid],scaled lipid accumulation score,[3],0.156
C1=N/C2=N/c3ccc(OCCN4CCCC4)c(c3)COC/C=C/COCc3cccc(c3)C(=C1)N2 [Pacritinib],scaled lipid accumulation score,[6],0.184
same,scaled lipid accumulation score,[4],0.686
same,scaled lipid accumulation score,[5],0.473
C1=CCOCc2cc(ccc2OCCN2CCCC2)Nc2nccc(n2)-c2cccc(c2)COC1 [Pacritinib],scaled lipid accumulation score,[1],0.932 (active)
C1=N/C2=N/c3ccc(OCCN4CCCC4)c(c3)COC/C=C/COCc3cccc(c3)C(=C1)N2 [Pacritinib (SB1518)],scaled lipid accumulation score,[2],0.536
same,scaled lipid accumulation score,[1],0.41
Cn1c(N2CCCCS2(=O)=O)nc(C(=O)NCc2ccc(F)cc2)c(O)c1=O,scaled lipid accumulation score,[2],0.024
same,scaled lipid accumulation score,[1],≤ 0
NCCNc1ncc(C(N)=O)c(Nc2cccc(C(F)(F)F)c2)n1 [Syk Inhibitor II],scaled lipid accumulation score,[2],0.589
CC1c2ccccc2CN1CC1=NCCN1 (stereo unspecified),scaled lipid accumulation score,[1],0.014
CCCCC[C@H](O)/C=C/[C@H]1C2COC(C2)[C@@H]1C/C=C/CCCC(=O)O (stereo partly specified),scaled lipid accumulation score,[3],≤ 0
CC[C@@H](C)Nc1cc(C(=O)N[C@H]2C[C@H]3CC[C@@H](C2)N3c2ccc(C(=O)C3CC3)cn2)c(C)cc1C(N)=O,scaled lipid accumulation score,[2],0.762
CC[C@@H](C)Nc1cc(C(=O)NC2CC3CCC(C2)N3c2ccc(C(=O)C3CC3)cn2)c(C)cc1C(N)=O (stereo partly specified),scaled lipid accumulation score,[1],0.853 (active)
NC(=O)c1ccc[n+]([C@@H]2O[C@H](COP(=O)([O-])OP(=O)(O)OC[C@H]3O[C@@H](n4cnc5c(N)ncnc54)[C@H](OP(=O)(O)O)[C@@H]3O)[C@@H](O)[C@H]2O)c1 [Sodium beta-nicotinamide adenine dinucleotide phosphate],scaled lipid accumulation score,[1],≤ -0.027
CC1Nc2ccc(Cl)cc2S(=O)(=O)N1 (stereo unspecified),scaled lipid accumulation score,[1],≤ -0.006
CC(=O)c1ncc([C@@H](O)[C@H](O)[C@H](O)CO)[nH]1 [2-Acetyl-5-tetrahydroxybutyl Imidazole],scaled lipid accumulation score,[3],≤ 0
COc1ccc(/C=C/c2nc(NCCCN(C)C)c3ccccc3n2)cc1,scaled lipid accumulation score,[1],0.387
Cc1[nH]c2ccccc2c1CCNCc1ccc(/C=C/C(=O)NO)cc1 [Panobinostat (LBH589)],scaled lipid accumulation score,[2],0.728
same,scaled lipid accumulation score,[1],0.587
O=c1cc(N2CCNCC2)oc2c(-c3ccccc3)cccc12 [listing 1 of 2 here],scaled lipid accumulation score,[1],1.28 (active)
O=c1cc(N2CCOCC2)oc2c(-c3ccccc3)cccc12,scaled lipid accumulation score,[3],0.001
same,scaled lipid accumulation score,[2],≤ 0
same,scaled lipid accumulation score,[1],≤ 0 and 0.005
same,scaled lipid accumulation score,library stock concentration: 16.3 mM,≤ -0.012
"O=c1cc(N2CCOCC2)oc2c(-c3ccccc3)cccc12 [LY-294,002 hydrochloride]",scaled lipid accumulation score,[1],0.089
O=c1cc(N2CCNCC2)oc2c(-c3ccccc3)cccc12 [listing 2 of 2 here],scaled lipid accumulation score,[2],0.39
CC[C@]1(O)C[C@H]2CN(CCc3c([nH]c4ccccc34)[C@@](C(=O)OC)(c3cc4c(cc3OC)N(C)[C@H]3[C@@](O)(C(=O)OC)[C@H](OC(C)=O)[C@]5(CC)C=CCN6CC[C@]43[C@@H]65)C2)C1.O=S(=O)(O)O [Vinblastine sulfate],scaled lipid accumulation score,[1],1.67 (active)
CCC1(O)CC2CN(CCc3c([nH]c4ccccc34)[C@@](C(=O)OC)(c3cc4c(cc3OC)N(C)C3[C@]45CCN4CC=C[C@@](CC)([C@@H](OC(C)=O)[C@]3(O)C(=O)OC)[C@H]45)C2)C1.O=S(=O)(O)O (stereo partly specified) [Vinblastine sulfate salt],scaled lipid accumulation score,[1],0.877 (active)
CCCCCCCCCCCCCCCCCC(=O)OC(CC(=O)O)C[N+](C)(C)C (racemic) [DL-Stearoylcarnitine chloride],scaled lipid accumulation score,[1],0.037
CCCCCCCCCCCCCCCC(=O)OC[C@H](O)[C@H]1OC(=O)C(O)=C1O [Ascorbyl palmitate],scaled lipid accumulation score,library stock concentration: 4.8 mM,0.002
CC(=O)N[C@@H](CCC(=O)O)C(=O)O [Acetylglutamic acid],scaled lipid accumulation score,[1],≤ 0
CCCCN1CCCC1CNC(=O)c1cc(C#N)c2ccccc2c1OC (stereo unspecified) [Nafadotride],scaled lipid accumulation score,[1],0.668 and 0.214
CS(=O)(=O)c1ccc(-c2nc(-c3ccc(F)cc3)c(-c3ccncc3)[nH]2)cc1,scaled lipid accumulation score,[2],≤ 0
CN(C)CC[C@@H](c1ccc(Br)cc1)c1ccccn1,scaled lipid accumulation score,[1],≤ 0
O=C1NCCc2[nH]c(-c3ccncc3)cc21,scaled lipid accumulation score,[6],≤ -0.016
same,scaled lipid accumulation score,[4],0.1
same,scaled lipid accumulation score,[5],0.125
same,scaled lipid accumulation score,[2],≤ 0
same,scaled lipid accumulation score,[1],0.19
CCCCCCCCCCCCCC(=O)O [Myristic Acid],scaled lipid accumulation score,[3],≤ 0
Cc1cc(N2CCOCC2)ccc1Nc1nc(NC2CCCCC2)c2[nH]cnc2n1,scaled lipid accumulation score,[2],0.091
same,scaled lipid accumulation score,[1],≤ 0
c1nc2c(NC3CCCCC3)nc(Nc3ccc(N4CCOCC4)cc3)nc2[nH]1 [Reversine],scaled lipid accumulation score,[2],≤ 0
c1cn2cc(-c3ccc4cn[nH]c4c3)nc(Nc3ccc(N4CCOCC4)cc3)c2n1 [Entospletinib] [listing 1 of 2 here],scaled lipid accumulation score,[5],1.2 (active)
same,scaled lipid accumulation score,[1],1.21 (active)
c1cn2cc(-c3ccc4cn[nH]c4c3)nc(Nc3ccc(N4CCOCC4)cc3)c2n1,scaled lipid accumulation score,[2],1.04 (active)
same,scaled lipid accumulation score,[1],0.944 (active)
c1cn2cc(-c3ccc4cn[nH]c4c3)nc(Nc3ccc(N4CCOCC4)cc3)c2n1 [Entospletinib] [listing 2 of 2 here],scaled lipid accumulation score,[6],≤ 0
same,scaled lipid accumulation score,[4],0.023
Cn1c(=O)c(-c2c(Cl)cccc2Cl)cc2cnc(Nc3ccc(N4CCOCC4)cc3)nc21,scaled lipid accumulation score,[1],≤ 0
